According to PubChem BioAssay (Tox21):
Inconclusive results are not listed. Active and inactive are the calls of the source. Calls come from the whole dose curve; as a rule, active = well fitted inhibition curve with a large enough effect in the repeat runs; inconclusive = weak or mixed curves; inactive = no such curve, though single readings can be large or run the other way.

Target: Cytochrome P450 2C9 (Homo sapiens) (UniProt P11712)
Assay: Cytochrome P450 Family 2 Subfamily C Member 9 (CYP2C9) small molecule antagonists: luciferase reporter qHTS assay (AID 1671198); note: nearly all actives have a fitted effect of over 50% in size
Settings: P450-Glo CYP2C9 enzyme assay, luciferin luminescence; series mostly up to 115 µM; activity change, negative = inhibition: at the top concentration
How it was run: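 P450-Glo proluciferin substrate with CYP2C9 enzyme; 10 min RT preincubation, then NADPH regeneration 1 h at 37C; luciferin detection reagent 20 min RT, luminescence in relative luminescence units.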
% is set by controls: 0 for no effect and ±100 for the full control effect; potency is the fitted concentration of half-maximal effect.

Chain of Cytochrome P450 2C9 (Homo sapiens) (P11712 whole entry, looked up): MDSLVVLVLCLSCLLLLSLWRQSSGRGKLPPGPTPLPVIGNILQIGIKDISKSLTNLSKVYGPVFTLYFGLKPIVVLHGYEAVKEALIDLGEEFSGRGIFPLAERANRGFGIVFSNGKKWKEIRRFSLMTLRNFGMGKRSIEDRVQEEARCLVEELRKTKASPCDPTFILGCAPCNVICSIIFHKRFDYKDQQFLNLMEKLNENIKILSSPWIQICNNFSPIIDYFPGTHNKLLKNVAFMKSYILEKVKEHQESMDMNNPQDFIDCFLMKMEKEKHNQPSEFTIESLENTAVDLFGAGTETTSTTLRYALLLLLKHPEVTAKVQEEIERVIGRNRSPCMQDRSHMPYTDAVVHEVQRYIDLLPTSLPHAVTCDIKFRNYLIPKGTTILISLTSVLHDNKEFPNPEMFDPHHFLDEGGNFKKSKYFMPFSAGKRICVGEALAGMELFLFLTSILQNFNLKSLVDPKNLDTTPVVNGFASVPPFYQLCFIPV

Row | Structure (SMILES) | Potency | activity change, negative = inhibition
1 | CCCCCc1ccc(O)cc1 | 63.3 µM (active) | –
2 | CCCCCCCCOC(=O)c1cc(O)c(O)c(O)c1 | 2.24 µM (active) | –
3 | CN1CCN(CCCN2c3ccccc3Sc3ccc(Cl)cc32)CC1 | – | 15.6% [at 53 µM] (inactive)
4 | Cc1ccc(Cl)c(N)c1Cl | – | -10.7% (inactive)
5 | Nc1cccnc1N | – | -7.91% (inactive)
6 | C=CCc1cc(S(=O)(=O)c2ccc(O)c(CC=C)c2)ccc1O | 0.502 µM (active) | –
7 | CCCC(=O)c1cc(O)c(O)cc1O | 26.7 µM (active) | –
8 | CC(C)=NNC(N)=S | – | -14.7% (inactive)
9 | CN1CCN(c2ccccc2/C=C2\SCCN(c3ccc(Cl)c(Cl)c3)C2=O)CC1 | 10 µM (active) | –
10 | c1ccc(C[P+](c2ccccc2)(c2ccccc2)c2ccccc2)cc1 | – | -17.2% (inactive)
11 | CCN(CC)c1ccc(C=O)cc1 | – | 53.6% (inactive)
12 | COc1cccc(-c2ccc(/C=C\CN3CCCCCC3)cc2Cl)c1 | 35.4 µM (active) | –
